Screening data (PubChem BioAssay)
DT40 TDP1 no CPT = qHTS for Inhibitors of human tyrosyl-DNA phosphodiesterase 1 (TDP1): qHTS in cells in absence of CPT | Potency, µM (titrated, usually from 46.2 µM), actives largely listed as inhibitors | AID 686978, 2013 | hit rate 15% among 420,000 | DT40 Tdp1-/- hTDP1 cells, no CPT, ATP luminescence, 48 h; also: nearly all actives have a fitted effect of over 55% in size
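Cells were dispensed at 400 per well, compounds added by pin tool, plates incubated ≥48 hr at 37 °C, then CellTiter-Glo added for 30 min at room temperature before luminescence reading. Line: DT40 Tdp1-/- complemented with hTDP1; camptothecin omitted.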
ALOX12 inh = blocks human arachidonate 12S-lipoxygenase | purified 12hLO, xylenol orange hydroperoxide absorbance | Potency, µM (series often up to 108 µM), most hits filed as inhibitors | P18054 | hit rate 1.1% among 580,000
Target sequence (P18054 whole entry, looked up): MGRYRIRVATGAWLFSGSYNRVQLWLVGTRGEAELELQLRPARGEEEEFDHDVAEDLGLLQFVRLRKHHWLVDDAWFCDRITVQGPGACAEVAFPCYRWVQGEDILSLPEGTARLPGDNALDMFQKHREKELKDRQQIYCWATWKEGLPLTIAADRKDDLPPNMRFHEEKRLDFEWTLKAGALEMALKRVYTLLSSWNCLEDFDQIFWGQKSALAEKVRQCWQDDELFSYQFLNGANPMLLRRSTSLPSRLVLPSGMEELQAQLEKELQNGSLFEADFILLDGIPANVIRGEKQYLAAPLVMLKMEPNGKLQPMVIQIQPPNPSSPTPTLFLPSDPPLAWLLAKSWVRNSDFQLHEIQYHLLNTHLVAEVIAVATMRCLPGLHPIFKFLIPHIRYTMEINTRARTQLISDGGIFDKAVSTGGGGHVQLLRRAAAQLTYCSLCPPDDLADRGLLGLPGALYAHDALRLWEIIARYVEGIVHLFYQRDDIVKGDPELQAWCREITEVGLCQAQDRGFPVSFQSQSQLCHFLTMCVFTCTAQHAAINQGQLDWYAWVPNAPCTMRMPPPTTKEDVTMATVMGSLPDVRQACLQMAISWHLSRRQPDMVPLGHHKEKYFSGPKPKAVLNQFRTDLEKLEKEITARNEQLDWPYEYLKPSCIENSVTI
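Purified human 12hLO at 150 nM in 25 mM Hepes, 0.01% Triton X-100, pH 7.0, preincubated 15 min at room temperature with compound. Reaction started with 40 uM arachidonic acid, 30 min at room temperature. Hydroperoxide measured by Fe-xylenol orange, 573/405 nm absorbance ratio.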
HT1080-NT tox = kills 2HG-producing HT-1080-NT fibrosarcoma cells. HT-1080-NT fibrosarcoma viability, CellTiter-Glo ATP luminescence, 48 h. Potency, µM (titrated, usually from 46.1 µM), most hits filed as cytotoxic. hit rate 1.6% among 360,000. AID 686970;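 also: NT is the 2HG producing partner of a matched IDH1 knockdown line; nearly all actives have a fitted effect of over 55% in size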
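Compounds were tested in concentration-response format on HT-1080-NT cells for 48 hours at 37 degrees C. Cell viability came from CellTiter-Glo luminescence; curves were classified by r2, response magnitude and activity.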
IL1B secr inh = inhibitors of inflammasome signaling (IL-1 beta secretion); THP-1 LPS/ATP IL-1B secretion, AlphaLISA, 16 h; stronger effect = lower value; hit rate 4.7% among 360,000; AID 743279; activity change, % at 57.5 µM; in the data active = activity change below about -50%; inconclusive = mostly about -30% to -49%
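Secreted IL-1B measured by AlphaLISA bead assay after 16 h compound exposure of THP-1 cells; compounds (final up to 57.5 uM) added 1 h before LPS (250 ng/mL) and ATP (1.25 mM) stimulation; lower signal means less secretion.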
DT40 TDP1 CPT = growth inhibition of DT40 Tdp1-/-;hTDP1 cells with camptothecin (screen for TDP1 inhibitors); chicken DT40 Tdp1-/-;hTDP1 cells + 20 nM CPT, ATP luminescence, 48 h; Potency, µM (doses to about 46.2 µM), most hits filed as inhibitors; hit rate 12% among 420,000; also: nearly all actives have a fitted effect of over 55% in size
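Chicken DT40 Tdp1-/- cells stably complemented with human TDP1 were seeded at 400 cells/well in medium containing 20 nM camptothecin, exposed to pin-transferred compounds, and grown at 37 °C for at least 48 hr. Viability was read as ATP luminescence.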
HT1080 IDH1KD tx = toxicity to HT-1080 IDH1 knockdown cells (counter line). hit rate 2% among 360,000. HT-1080 IDH1 knockdown viability, ATP luminescence, 48 h. AID 686971. Potency, µM (doses to about 46.1 µM), hits mostly cytotoxic
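Using the IDH1-knockdown HT-1080 line run in the same batch and compound series as the NT line, viability after 48 h at 37 °C was determined by CellTiter-Glo luminescence and expressed as % activity.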
Numbers stand for hits; n = inactive; u = inconclusive; x = no result given. The entries come from a sample that favours hits as a whole. Unless noted, calls follow the shape of the dose curve; as a rule, active = well fitted curve in the direction sought with a large enough effect; inconclusive = small, poorly fitted or top-dose-only effect, or another doubt; inactive = no such curve, though single readings can be large; an effect the other way counts as inactive or inconclusive.

SMILES	DT40 TDP1 no CPT	ALOX12 inh	HT1080-NT tox	IL1B secr inh	DT40 TDP1 CPT	HT1080 IDH1KD tx
CC(=O)Nc1ccc(C(=O)N/N=C/c2ccccc2OC(=O)c2ccc(Cl)cc2)cc1	10.3µM	n	u	n	9.2µM	23.1µM
COc1ccc([C@H]2CC(=O)C=C(c3ccccc3)C2)cc1OC	u	n	n	u	u	n
CN1c2ccccc2C(C)(C)C12CCCC(=O)N2 (configuration not stated)	u	u	n	n	29µM	n
COc1ccc(CCNC(=O)c2noc(-c3ccc(F)cc3)n2)cc1OC	x	n	x	x	x	x
Cc1ccccc1OCC(=O)Nc1cc2c(cc1S(=O)(=O)c1ccc(F)cc1)n(C)c(=O)n2C	x	n	x	x	x	x
Cc1cc(C)nc(SCC(=O)Nc2ccnc3ccccc23)n1	0.651µM	n	n	u	1.64µM	n
CN1/C(=C\C(=S)NC(=O)c2ccc([N+](=O)[O-])cc2)C(C)(C)c2ccccc21	23µM	u	n	n	16µM	n
COc1ccc(NC(=O)c2cc3c(-c4ccccc4F)nn(C)c3s2)c(OC)c1	10.3µM	n	x	x	10.3µM	x
CCOc1ccc(-c2nc(C#N)c(N3CCN(C(=O)c4ccco4)CC3)o2)cc1	x	n	x	x	x	x
CC(=O)Nc1ccc(-c2ccnc3c2CC(C)(C(=O)NCc2cccc(Cl)c2)O3)cc1 (configuration not stated)	23µM	n	u	n	u	u
COc1ccc(CN(C)C(=O)c2cccc(S(=O)(=O)N3CCN(c4ccccc4)CC3)c2)c(OC)c1OC	13µM	n	u	n	11.6µM	n
N/C(=N\OC(=O)c1cccc2ccccc12)c1ccccn1	u	n	u	n	u	25.9µM
O=C(Nc1ccc(N2CCC(N3CCCCC3)CC2)c(C(=O)O)c1)c1ccc(Br)cc1	n	u	x	x	n	x
CCOC(=O)C1=NS(=O)(=O)NC(C)=C1	n	n	n	n	n	n
Cn1c(=O)c2cc(NC(=O)NCCc3cccs3)ccc2n1Cc1ccccc1	n	n	n	n	u	n
NS(=O)(=O)c1ccc(CCNCc2ccccc2OCc2ccc(F)cc2)cc1	20.6µM	n	u	-89.6	u	u
CC(C)(C)c1ccc(C(=O)N2CCCN(c3ccc([N+](=O)[O-])cn3)CC2)cc1	18µM	n	n	n	u	n
COC(=O)C1CCN(c2ccc(Cl)nn2)CC1	n	n	u	n	n	n
CCSc1nc2cn(CC)nc2c(=O)n1Cc1ccc(C)cc1	x	n	x	x	x	x
CCOC(=O)N1CCC(n2c(SCC(=O)NCc3ccccc3)nc3ccccc3c2=O)CC1	21µM	n	n	n	23µM	n
COC(=O)/C=C/c1cccc([C@H]2[C@@H]3C=CC[C@@H](C)[C@@H]3C(=O)N2Cc2ccccc2)c1	16µM	u	n	n	23µM	n
CC(=O)Nc1ccc(OC(=O)c2ccccc2O)cc1	u	x	x	x	0.58µM	x
COc1ccc(NC(=O)C2CCCN(C(=O)c3cnn(-c4ccccc4)c3-n3cccc3)C2)cc1 (configuration not stated)	10µM	n	x	x	u	x
CC(C)(C)OC(=O)C[C@H]1C/C=C\C[C@@H](CC(=O)NCCO)C(=O)NC[C@H](c2ccccc2)OC1=O	n	n	n	n	n	n
Cn1cccc1CN1CCC2(CC1)CN[S+](=O)([O-])c1ccccc1N2	x	n	x	x	x	x
SMILES	DT40 TDP1 no CPT	ALOX12 inh	HT1080-NT tox	IL1B secr inh	DT40 TDP1 CPT	HT1080 IDH1KD tx
Cc1ccc(NC(=O)CN2C(=O)COc3ccc(S(=O)(=O)N4CCCCC4)cc32)cc1N(C)C	20.6µM	n	x	x	23.1µM	x
NS(=O)(=O)c1ccc2c(c1)C(=NO)c1cc(S(N)(=O)=O)ccc1-2	n	n	n	n	n	n
COc1cc(NC(=O)c2ccco2)ccc1NC(=O)C(C)C	n	n	n	n	n	n
CCNC(=S)/N=C(\N)Nc1nc(C)c2cc(C)ccc2n1	u	u	n	-91	u	n
CC(=O)NC(=S)Nc1ccc(NC(=O)c2cccc(Cl)c2)cc1	x	n	x	x	x	x
Cc1cc(C)n(-c2nc3ccccc3nc2N2CCN(Cc3ccccc3)CC2)n1	x	n	x	x	x	x
CCCCC[C@H](O)/C=C/[C@H]1CCC(=O)[C@@H]1CCCCCCC(=O)N1CCCCC1CO (some centres not stated)	15µM	n	16µM	n	23µM	13µM
Cc1nn(C)cc1C(C(=O)NC1CCCCC1)N(C(=O)Cc1cccs1)c1ccc(Cl)cc1 (configuration not stated)	6.5µM	n	n	n	2.9µM	n
